The values below come from PubChem BioAssay (EPA / NIEHS).

Results filed as inconclusive are left out. More than one record can exist for a structure, and the calls need not agree. The source made the active and inactive calls. Rule for the calls, unless noted: active = hit-call score of the fitted dose curve at least 0.9, where 1 is the maximum; inconclusive = response in the unintended direction; inactive = score below 0.9.

The target of experiment [1] is Estrogen receptor beta (Homo sapiens) (UniProt Q92731). Description: OT_ER_ERbERb_1440: Odyssey Thera (OT) 24-hour HEK293T Protein-Complementation Assay for Estrogen Receptor-beta/-beta Homodimer (AID 2283380).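 Note: fluorescence gain from ER beta LBD homodimer complementation read by laser scanning cytometry; scored as signal increase over DMSO baseline for both agonists and antagonists.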 A digest of the protocol: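 HEK293T cells stably expressing human ER-beta LBD (aa 310-547) PCA homodimer pair, dosed 24 h; formaldehyde-fixed, Draq5-stained. Readout: increase in nuclear (agonist) or nuclear plus cytoplasmic (antagonist) fluorescence intensity versus DMSO, gain-of-signal fitting.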
Chain of Estrogen receptor beta (Homo sapiens) (Q92731 whole entry, looked up, the tested form may be a part): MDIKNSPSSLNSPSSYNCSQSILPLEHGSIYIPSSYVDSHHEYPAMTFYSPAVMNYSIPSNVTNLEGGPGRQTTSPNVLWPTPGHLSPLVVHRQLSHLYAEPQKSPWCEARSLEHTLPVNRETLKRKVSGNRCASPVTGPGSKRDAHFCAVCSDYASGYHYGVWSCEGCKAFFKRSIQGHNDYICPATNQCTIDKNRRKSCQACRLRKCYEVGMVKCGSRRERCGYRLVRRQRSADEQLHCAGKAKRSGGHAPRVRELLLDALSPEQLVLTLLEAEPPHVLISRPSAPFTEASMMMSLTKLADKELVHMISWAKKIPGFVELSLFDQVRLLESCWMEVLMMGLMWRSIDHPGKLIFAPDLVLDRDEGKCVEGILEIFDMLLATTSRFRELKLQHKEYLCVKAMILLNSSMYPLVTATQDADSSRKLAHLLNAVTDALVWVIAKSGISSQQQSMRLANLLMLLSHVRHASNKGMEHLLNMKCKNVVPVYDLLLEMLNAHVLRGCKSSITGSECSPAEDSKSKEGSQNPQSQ

In experiment [2] the target is Estrogen receptor (Homo sapiens) (UniProt P03372). The experiment in a line: OT_ERa_GFPERaERE_0480: Odyssey Thera (OT) 8-hour HeLa Transcription Induction Assay for Estrogen Receptor (AID 2283381; active = hit-call score of the fitted dose curve at least 0.9, where 1 is the maximum; inactive = score below 0.9). In outline: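 HeLa cells expressing GFP reporter under estrogen response element, imaged 8 h after dosing. GFP induction quantified by high-content fluorescence microscopy image analysis; gain of signal fitted versus DMSO.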
Chain of Estrogen receptor (Homo sapiens) (P03372 whole entry, looked up): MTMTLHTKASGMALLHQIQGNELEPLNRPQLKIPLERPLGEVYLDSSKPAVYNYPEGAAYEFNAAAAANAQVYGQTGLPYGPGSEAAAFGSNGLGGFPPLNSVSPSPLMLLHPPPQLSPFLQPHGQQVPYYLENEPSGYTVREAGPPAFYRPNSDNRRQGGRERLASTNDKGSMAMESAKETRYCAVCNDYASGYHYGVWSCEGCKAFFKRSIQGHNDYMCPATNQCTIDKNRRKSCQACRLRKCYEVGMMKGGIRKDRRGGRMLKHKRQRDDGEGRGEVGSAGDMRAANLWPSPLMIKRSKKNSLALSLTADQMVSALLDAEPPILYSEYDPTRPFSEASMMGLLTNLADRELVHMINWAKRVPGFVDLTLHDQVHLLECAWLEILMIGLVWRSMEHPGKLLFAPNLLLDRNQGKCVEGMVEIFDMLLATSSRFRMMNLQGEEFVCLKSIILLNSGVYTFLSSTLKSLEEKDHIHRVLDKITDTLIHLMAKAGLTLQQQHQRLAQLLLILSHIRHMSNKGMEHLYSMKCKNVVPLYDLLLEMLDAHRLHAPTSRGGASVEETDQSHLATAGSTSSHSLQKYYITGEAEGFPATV

Experiment [3] has the same target. The experiment in a line: OT_ERa_GFPERaERE_0120: Odyssey Thera (OT) 2-hour HeLa Transcription Induction Assay for Estrogen Receptor (AID 2283382). In outline: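 HeLa cells were dosed for 2 h, then GFP reporter induction was quantified by fluorescence microscopy with high-content image analysis. Gain of signal fitted against DMSO baseline.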
Experiment [4] has as its target Bile acid receptor (Homo sapiens) (UniProt Q96RI1). The experiment in a line: OT_FXR_FXRSRC1_0480: Odyssey Thera (OT) 8-hour HEK293T Protein-Complementation Assay for Farnesoid X receptor/SRC-1 Co-activator (AID 2283383). A digest of the protocol:
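HEK293T protein-fragment complementation assay: FXR and SRC-1 coactivator are fused to reporter fragments, and their interaction restores a fluorescent reporter. Readout was taken 8 h after dosing, with gain of signal fit relative to DMSO.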

For experiment [5] the target is unchanged. Description: OT_FXR_FXRSRC1_1440: Odyssey Thera (OT) 24-hour HEK293T Protein-Complementation Assay for Farnesoid X receptor/SRC-1 Co-activator (AID 2283384). A digest of the protocol: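 HEK293T cells, 24 h after chemical dosing. FXR–SRC-1 coactivator interaction read as fluorescence from protein-fragment complementation of a split reporter. Gain of signal fitted against DMSO baseline.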

The target of experiment [6] is Retinoic acid receptor RXR-alpha (Homo sapiens) (UniProt P19793). Description: OT_NURR1_NURR1RXRa_0480: Odyssey Thera (OT) 8-hour HEK293T Protein Complementation Assay for Nurr1/retinoid X receptor (RXR) (AID 2283385). In outline:
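HEK293T cells expressing Nurr1 and RXRα fused to reporter fragments (protein-fragment complementation); fluorescence measured 8 h after dosing. Gain of signal fitted relative to DMSO.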

In experiment [7] the target is Peroxisome proliferator-activated receptor gamma (Homo sapiens) (UniProt P37231). The experiment in a line: OT_PPARg_PPARgSRC1_0480: Odyssey Thera (OT) 8-hour Protein-Complementation Assay for Peroxisome Proliferator-activated Receptor Gamma / SRC-1 Co-activator (AID 2283387).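 Note: nuclear to cytoplasmic split Venus YFP fluorescence ratio reporting PPARg SRC-1 interaction.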 A digest of the protocol:
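Protein-fragment complementation of split Venus YFP reports PPARg/SRC-1 interaction in HEK293T (transfected 48 h before treatment), exposed 8 h. Readout: N/C fluorescence ratio at 488 nm from imaging, Draq5 for segmentation, positive fit relative to DMSO.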

Experiment [8] concerns the target Agonist Androgen Response Element (ARE), AR (gene 367) (UniProt P10275). The experiment in a line: OT_AR_ARELUC_AG_1440: Odyssey Thera (OT) 24-hour CHO-K1 Luciferase Assay for Agonist Androgen Response Element (ARE) (AID 2283379). A digest of the protocol:
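Seed CHO-K1 cells; dose compounds for 24 h; add D-luciferin plus ATP in PBS; read luminescence. Signal increase relative to vehicle defines agonist activity, with at least 3 replicate wells per sample.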

Experiment [9] concerns the target Retinoic acid receptor RXR-alpha (Homo sapiens) (UniProt P19793). Description: OT_NURR1_NURR1RXRa_1440: Odyssey Thera (OT) 24-hour HEK293T Protein Complementation Assay for Nurr1/retinoid X receptor (RXR) (AID 2283386). A digest of the protocol: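 HEK293T protein-fragment complementation of Nurr1 and RXRα fused to reporter fragments; compounds 24 h. Fluorescence gain from reconstituted reporter fitted versus DMSO.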

Experiment [10] addresses mouse Estrogen Receptor alpha (Era), Esr1 (gene 13982) (UniProt P19785). Description: NVS_NR_mERa: NovaScreen (NVS) Nuclear Receptor Binding Assay for mouse Estrogen Receptor alpha (Era) (AID 2283378).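 Note: hit means loss of bound radioligand signal relative to DMSO.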 A digest of the protocol: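 Extracted mouse Era incubated with tritiated or iodinated radioligand plus test chemical, 18 h. Bound fraction separated on filters, counted by scintillation. DMSO = negative control/baseline; duplicate single-point at 25 uM, then concentration-response follow-up.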

Chain of Agonist Androgen Response Element (ARE), AR (gene 367) (P10275 whole entry, looked up): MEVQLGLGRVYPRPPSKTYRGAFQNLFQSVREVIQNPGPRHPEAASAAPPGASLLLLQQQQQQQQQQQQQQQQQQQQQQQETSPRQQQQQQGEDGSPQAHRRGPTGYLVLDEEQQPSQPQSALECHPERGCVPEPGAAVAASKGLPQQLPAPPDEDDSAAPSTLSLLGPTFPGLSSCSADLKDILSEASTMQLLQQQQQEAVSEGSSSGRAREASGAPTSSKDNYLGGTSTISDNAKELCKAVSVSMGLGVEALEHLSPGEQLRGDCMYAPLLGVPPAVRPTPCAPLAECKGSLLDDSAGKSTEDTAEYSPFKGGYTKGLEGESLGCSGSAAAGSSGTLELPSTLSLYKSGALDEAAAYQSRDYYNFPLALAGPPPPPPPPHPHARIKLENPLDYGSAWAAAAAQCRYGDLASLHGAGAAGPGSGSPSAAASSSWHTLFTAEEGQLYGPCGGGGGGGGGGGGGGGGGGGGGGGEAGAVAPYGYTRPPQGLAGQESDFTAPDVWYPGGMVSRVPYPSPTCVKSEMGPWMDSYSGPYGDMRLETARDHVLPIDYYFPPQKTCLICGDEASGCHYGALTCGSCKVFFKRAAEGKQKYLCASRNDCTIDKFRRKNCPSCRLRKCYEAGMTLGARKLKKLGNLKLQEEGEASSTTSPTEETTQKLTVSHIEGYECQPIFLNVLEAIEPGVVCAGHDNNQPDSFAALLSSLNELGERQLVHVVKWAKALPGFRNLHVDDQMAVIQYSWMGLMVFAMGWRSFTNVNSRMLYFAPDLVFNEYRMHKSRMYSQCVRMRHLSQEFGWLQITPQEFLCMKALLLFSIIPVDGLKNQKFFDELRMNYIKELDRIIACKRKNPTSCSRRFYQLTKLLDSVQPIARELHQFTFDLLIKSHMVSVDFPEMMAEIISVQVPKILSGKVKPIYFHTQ
Chain of Peroxisome proliferator-activated receptor gamma (Homo sapiens) (P37231 whole entry, looked up, the tested form may be a part): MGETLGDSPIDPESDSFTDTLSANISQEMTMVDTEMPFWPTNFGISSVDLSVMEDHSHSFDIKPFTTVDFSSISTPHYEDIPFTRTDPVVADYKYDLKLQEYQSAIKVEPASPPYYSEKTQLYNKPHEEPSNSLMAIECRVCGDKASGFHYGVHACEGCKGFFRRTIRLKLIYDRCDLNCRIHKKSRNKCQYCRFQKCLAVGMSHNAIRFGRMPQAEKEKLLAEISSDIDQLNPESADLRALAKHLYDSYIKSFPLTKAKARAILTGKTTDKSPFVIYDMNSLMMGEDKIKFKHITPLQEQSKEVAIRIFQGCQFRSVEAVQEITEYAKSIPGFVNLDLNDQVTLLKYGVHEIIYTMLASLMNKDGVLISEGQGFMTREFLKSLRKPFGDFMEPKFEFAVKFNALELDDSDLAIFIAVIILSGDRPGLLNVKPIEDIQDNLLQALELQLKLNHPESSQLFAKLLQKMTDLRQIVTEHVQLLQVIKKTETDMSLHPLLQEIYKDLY
Chain of mouse Estrogen Receptor alpha (Era), Esr1 (gene 13982) (P19785 whole entry, looked up): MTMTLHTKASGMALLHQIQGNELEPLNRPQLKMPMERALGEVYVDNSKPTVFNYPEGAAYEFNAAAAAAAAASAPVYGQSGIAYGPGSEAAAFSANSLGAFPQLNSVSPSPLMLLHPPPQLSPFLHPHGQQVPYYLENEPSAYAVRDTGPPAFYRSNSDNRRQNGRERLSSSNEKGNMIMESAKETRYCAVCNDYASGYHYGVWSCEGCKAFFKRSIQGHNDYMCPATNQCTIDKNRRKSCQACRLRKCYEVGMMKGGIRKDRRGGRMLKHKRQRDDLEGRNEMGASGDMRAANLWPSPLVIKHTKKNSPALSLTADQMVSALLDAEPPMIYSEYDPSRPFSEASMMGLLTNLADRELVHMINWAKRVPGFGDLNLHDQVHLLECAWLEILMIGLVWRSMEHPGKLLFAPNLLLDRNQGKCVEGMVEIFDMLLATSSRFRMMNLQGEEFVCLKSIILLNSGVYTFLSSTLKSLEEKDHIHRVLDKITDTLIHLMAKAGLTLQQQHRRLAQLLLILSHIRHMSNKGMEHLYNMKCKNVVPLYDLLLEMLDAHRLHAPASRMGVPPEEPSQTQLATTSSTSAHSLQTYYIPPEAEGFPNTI
Chain of Retinoic acid receptor RXR-alpha (Homo sapiens) (P19793 whole entry, looked up, the tested form may be a part): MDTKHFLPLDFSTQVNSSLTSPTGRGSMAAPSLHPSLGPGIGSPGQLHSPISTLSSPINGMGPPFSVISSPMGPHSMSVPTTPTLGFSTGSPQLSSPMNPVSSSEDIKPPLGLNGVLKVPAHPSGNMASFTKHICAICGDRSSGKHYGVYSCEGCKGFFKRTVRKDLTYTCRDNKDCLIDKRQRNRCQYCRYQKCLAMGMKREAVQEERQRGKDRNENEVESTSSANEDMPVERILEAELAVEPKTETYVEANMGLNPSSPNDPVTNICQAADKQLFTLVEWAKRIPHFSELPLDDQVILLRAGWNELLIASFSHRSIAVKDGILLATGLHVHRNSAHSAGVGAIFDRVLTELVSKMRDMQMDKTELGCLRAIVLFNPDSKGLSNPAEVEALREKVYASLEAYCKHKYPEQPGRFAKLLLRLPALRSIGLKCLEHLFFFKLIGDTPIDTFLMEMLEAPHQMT
Chain of Bile acid receptor (Homo sapiens) (Q96RI1 whole entry, looked up, the tested form may be a part): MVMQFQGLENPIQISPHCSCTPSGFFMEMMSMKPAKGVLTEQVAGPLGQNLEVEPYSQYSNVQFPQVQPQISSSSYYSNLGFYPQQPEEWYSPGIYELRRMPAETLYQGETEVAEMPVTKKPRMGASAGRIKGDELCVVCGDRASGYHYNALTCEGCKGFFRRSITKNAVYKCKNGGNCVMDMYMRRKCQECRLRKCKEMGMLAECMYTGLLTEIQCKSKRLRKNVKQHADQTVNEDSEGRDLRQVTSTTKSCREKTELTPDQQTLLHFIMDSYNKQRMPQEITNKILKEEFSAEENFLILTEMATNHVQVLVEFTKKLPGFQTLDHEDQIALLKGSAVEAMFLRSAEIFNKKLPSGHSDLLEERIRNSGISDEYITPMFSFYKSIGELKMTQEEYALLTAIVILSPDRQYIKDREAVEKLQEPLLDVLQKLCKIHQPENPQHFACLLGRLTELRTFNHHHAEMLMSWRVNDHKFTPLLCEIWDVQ

`Cc1c(COC(=O)[C@@H]2[C@H](/C=C(\Cl)C(F)(F)F)C2(C)C)cccc1-c1ccccc1`: the result in [1], in [2], in experiment [3], in [4], in [5] and in experiment [6] was inactive. Further, the result in experiment [7] was inactive.

As for `CCOP(=O)(OCC)Oc1nc(Cl)c(Cl)cc1Cl`, the result in experiment [8], in experiment [1], in experiment [2], in experiment [3], in [6] and in experiment [7] was inactive.

On to `CCCCC(O)(Cn1cncn1)c1ccc(Cl)cc1Cl` (stereo not drawn), for which the call in experiment [8], in experiment [1], in [2], in experiment [4] and in experiment [7] was inactive. For the same compound, the AC50 (in general, the midpoint of the concentration-response curve, whichever way the signal moves) in experiment [3] was 77.5 µM (active); in experiment [5], 34.9 µM (active).

Take `O=c1n(Cl)c(=O)n(Cl)c(=O)n1Cl`: the compound was called inactive in experiment [1], in experiment [2], in experiment [3], in experiment [6], in experiment [9] and in experiment [7].

Turning to `COP(=S)(OC)SCn1nnc2ccccc2c1=O`, the outcome in [10], in experiment [8], in [1], in experiment [2], in [3] and in [7] was inactive.

As to `COCC(=O)N(c1c(C)cccc1C)C(C)C(=O)OC` (stereo not drawn), the result in experiment [1], in [2], in experiment [3], in experiment [4], in experiment [5] and in experiment [6] was inactive. For the same compound, the outcome in [9] and in experiment [7] was inactive.

Regarding `CCN(CC)C(=O)C(C)Oc1cccc2ccccc12` (stereo not drawn), the compound was called inactive in experiment [1], in experiment [2], in experiment [3], in experiment [6] and in [7]. Also, the concentration at half-maximal activity (AC50) in experiment [4] was 32.6 µM (active); in experiment [5], 31.3 µM (active).

Consider `COP(=S)(OC)Oc1ccc([N+](=O)[O-])c(C)c1`, for which the compound was classed as inactive in experiment [1], in experiment [2], in experiment [3], in experiment [6] and in experiment [7]. Also, the figures for the concentration at half-maximal activity (AC50) in [4] and in [5] were 21.3 µM (active) and 29.8 µM (active), respectively.

On to `CC(C)N1C(=O)N(c2ccccc2)CSC1=NC(C)(C)C`, for which the AC50 in [1] is 27.7 µM (active); in experiment [6], 74.4 µM (active). The outcome in experiment [2], in [3], in experiment [6] and in experiment [7] was inactive.

Turning to `CCOC(=O)C(C)OC(=O)c1cc(Oc2ccc(C(F)(F)F)cc2Cl)ccc1[N+](=O)[O-]` (stereo not drawn), the compound was called inactive in [1], in [2], in experiment [3], in experiment [6], in [9] and in experiment [7].

For `Cc1nc(N(C)C)nc(OC(=O)N(C)C)c1C`, the compound was classed as inactive in experiment [1], in [2], in experiment [3], in [5], in experiment [6] and in experiment [9]. In addition, the compound was classed as inactive in experiment [7].

Regarding `OC(c1ccc(Cl)cc1)(c1ccc(Cl)cc1)C(Cl)(Cl)Cl`, the call in experiment [10], in experiment [2], in [3] and in experiment [7] was inactive. In experiment [1], the AC50 is 12.3 µM (active).

Regarding `CCOc1cc(C(C)(C)C)ccc1C1COC(c2c(F)cccc2F)=N1` (stereo not drawn), the compound was called inactive in experiment [1], in experiment [2], in experiment [3], in experiment [6] and in [7]. Moreover, the concentration at half-maximal activity (AC50) in experiment [4] is 1.27 µM (active); in experiment [5], 31.6 µM (active).

Take `Nc1c(Cl)c(Cl)nc(C(=O)O)c1Cl`: the outcome in experiment [1], in experiment [2], in [3], in [6], in experiment [9] and in experiment [7] was inactive.

With `COCc1cnc(C2=NC(C)(C(C)C)C(=O)N2)c(C(=O)O)c1` (stereo not drawn), the compound was classed as inactive in experiment [8], in experiment [1], in experiment [2], in experiment [3], in [5] and in experiment [6]. For the same compound, the outcome in experiment [9] and in [7] was inactive.

For `Cc1cnc(C2=NC(C)(C(C)C)C(=O)N2)c(C(=O)O)c1` (stereo not drawn), the compound was classed as inactive in [8], in [1], in [2], in experiment [3], in experiment [6] and in experiment [7].

`COC(=O)NC(=S)Nc1ccccc1NC(=S)NC(=O)OC`: the call in [10], in experiment [1], in experiment [2], in [3], in experiment [4] and in experiment [5] was inactive. The compound was classed as inactive in experiment [7].

On to `CC1(C)CCC(=Cc2ccc(Cl)cc2)C1(O)Cn1cncn1` (stereo not drawn), for which the outcome in [10], in experiment [8], in experiment [1], in experiment [2], in experiment [3] and in experiment [7] was inactive.
